Counter-ions that a name gives are not always drawn.
Columns and labels:
Details in all cases: incubation time: 27 h, anaerobic, 37 °C;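 for the amine columns active = adjusted P below 0.05 in both replicates with a change the same way and a mean fold change under 0.8 or over 1.25; inactive = the rest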
[1] = test system: Clostridium sporogenes DSM 1664; assay: growth (OD595) fold change vs plate DMSO controls (fold change (ratio)); higher = more growth
In short: (§1)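 Absorbance at 595 nm was read after shaking the anaerobic mGAM cultures, which had grown in 96-well plates for 27 h at 37 °C. After blank subtraction and background correction against 20 µM compound solutions in water, a calibration factor of 5 gave OD values. Growth is the fold change against the median of the plate's DMSO controls. Values are the mean of 2 biological replicates, with fold changes above 1.5 set to NA.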

[2] = test system: Escherichia coli IAI1; assay: as above
In short: as §1

[3] = test system: Klebsiella aerogenes DSM 30053; assay: as above
In short: as §1

[4] = test system: Ruminococcus gnavus DSM 108212; assay: as above
In short: as §1

[5] = test system: Klebsiella aerogenes DSM 30053; assay: fold change of Histamine concentration vs plate DMSO controls (fold change (ratio)); higher = more amine produced, active = hit call of the paper (significant change in both replicates, either direction)
In short: (§2)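 Extracts of whole anaerobic mGAM cultures were analysed for amines by LC–triple-quadrupole MS with dynamic MRM and external calibration curves, with drift corrected within batch. Four gut strains were grown at 37 °C for 27 h in 80 µL wells with compounds at 20 µM final, sweeteners at 50 µM final. Each value expresses fold change over plate DMSO controls. The average of 2 biological replicates is shown.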

[6] = test system: Clostridium sporogenes DSM 1664; assay: fold change of Tryptamine concentration vs plate DMSO controls (fold change (ratio)); higher = more amine produced, active = hit call of the paper (significant change in both replicates, either direction)
In short: as §2

[7] = test system: Ruminococcus gnavus DSM 108212; assay: as above
In short: as §2

[8] = test system: Escherichia coli IAI1; assay: fold change of Putrescine concentration vs plate DMSO controls (fold change (ratio)); higher = more amine produced, active = hit call of the paper (significant change in both replicates, either direction)
In short: as §2

[9] = test system: Klebsiella aerogenes DSM 30053; assay: as above
In short: as §2

[10] = test system: Escherichia coli IAI1; assay: fold change of Cadaverine concentration vs plate DMSO controls (fold change (ratio)); higher = more amine produced, active = hit call of the paper (significant change in both replicates, either direction)
In short: as §2

[11] = test system: Klebsiella aerogenes DSM 30053; assay: as above
In short: as §2

[12] = test system: Ruminococcus gnavus DSM 108212; assay: fold change of 2-Phenylethylamine concentration vs plate DMSO controls (fold change (ratio)); higher = more amine produced, active = hit call of the paper (significant change in both replicates, either direction)
In short: as §2

Row | Structure (SMILES) | growth [1] | growth [2] | growth [3] | growth [4] | fold change of Histamine concentration [5] | fold change of Tryptamine concentration [6] | fold change of Tryptamine concentration [7] | fold change of Putrescine concentration [8] | fold change of Putrescine concentration [9] | fold change of Cadaverine concentration [10] | fold change of Cadaverine concentration [11] | fold change of 2-Phenylethylamine concentration [12]
1 | Nc1ccn([C@@H]2O[C@H](CO)[C@@H](O)C2(F)F)c(=O)n1 [Gemcitabine] (20 µM) | 0.371 | 0.338 | 0.294 | 0 | 1.07 (inactive) | 0.969 (inactive) | 0.641 (active) | 0.969 (inactive) | 1.01 (inactive) | 1.02 (inactive) | 0.999 (inactive) | 0.753 (inactive)
2 | CC[C@@H]([C@H](C)O)n1ncn(-c2ccc(N3CCN(c4ccc(OC[C@@H]5CO[C@@](Cn6cncn6)(c6ccc(F)cc6F)C5)cc4)CC3)cc2)c1=O [Posaconazole hydrate] (20 µM) | 0.942 | 1.02 | 1.02 | 1.03 | 1.11 (inactive) | 0.993 (inactive) | 1 (inactive) | 1.04 (inactive) | 1.03 (inactive) | 1.02 (inactive) | 0.992 (inactive) | 1.02 (inactive)
3 | CCC(C)n1ncn(-c2ccc(N3CCN(c4ccc(OCC5COC(Cn6cncn6)(c6ccc(Cl)cc6Cl)O5)cc4)CC3)cc2)c1=O (configuration not stated) [Itraconazole] (20 µM) | 1.03 | 0.985 | 1.03 | 0.531 | 1.13 (inactive) | 1.02 (inactive) | 1.05 (inactive) | 1.01 (inactive) | 1.03 (inactive) | 1 (inactive) | 0.995 (inactive) | 0.997 (inactive)
4 | CC(C)(C)NC[C@H](O)COc1ccccc1C1CCCC1 [Penbutolol sulfate] (20 µM) | 0.971 | 1.21 | 0.985 | 0.952 | 1.02 (inactive) | 1.03 (inactive) | 1.11 (inactive) | 1.1 (inactive) | 0.997 (inactive) | 1.02 (inactive) | 0.98 (inactive) | 1.25 (inactive)
5 | CC(=O)OCC(=O)[C@@]12OC(C)(C)O[C@@H]1C[C@H]1[C@@H]3C[C@H](F)C4=CC(=O)C=C[C@]4(C)[C@@]3(F)[C@@H](O)C[C@@]12C [Fluocinonide] (20 µM) | 0.81 | 0.961 | 0.997 | 0.976 | 1 (inactive) | 1.07 (inactive) | 0.936 (inactive) | 0.978 (inactive) | 1 (inactive) | 0.972 (inactive) | 0.988 (inactive) | 0.911 (inactive)
6 | CC[C@H]1OC(=O)[C@H](C)[C@@H](O[C@H]2C[C@@](C)(OC)[C@@H](O)[C@H](C)O2)[C@H](C)[C@@H](O[C@@H]2O[C@H](C)C[C@H](N(C)C)[C@H]2O)[C@](C)(O)C[C@@H](C)CN(C)[C@H](C)[C@@H](O)[C@]1(C)O [Azithromycin] (20 µM) | 0 | 0.212 | 0.39 | 0.162 | 0.0612 (active) | 0.0425 (active) | 0.0983 (active) | 0.366 (inactive) | 0.425 (active) | 0.633 (active) | 0.99 (inactive) | 0.115 (active)
7 | CN1CCC(=C2c3ccccc3C=Cc3ccccc32)CC1 [Cyproheptadine hydrochloride] (20 µM) | 0.683 | 1.01 | 0.98 | 1.15 | 1.03 (inactive) | 1.18 (inactive) | 0.98 (inactive) | 0.969 (inactive) | 0.996 (inactive) | 0.973 (inactive) | 0.999 (inactive) | 1 (inactive)
8 | CN(C)CC/C=C1/c2ccccc2Sc2ccc(Cl)cc21 [Chlorprothixene hydrochloride] (20 µM) | 1.03 | 0.991 | 1.01 | 0.904 | 0.956 (inactive) | 0.997 (inactive) | 0.87 (inactive) | 0.959 (inactive) | 0.996 (inactive) | 1.03 (inactive) | 1.02 (inactive) | 0.942 (inactive)
9 | CCOC(=O)N1CCC(=C2c3ccc(Cl)cc3CCc3cccnc32)CC1 [Loratadine] (20 µM) | 1.04 | 1.01 | 1.04 | 0.87 | 0.98 (inactive) | 1.18 (inactive) | 0.864 (inactive) | 1.02 (inactive) | 0.999 (inactive) | 1.05 (inactive) | 1 (inactive) | 0.808 (inactive)
10 | Cc1cccc(C)c1OCC(C)N (configuration not stated) [Mexiletine hydrochloride] (20 µM) | 0.941 | 1.02 | 1.15 | 0.936 | 0.934 (inactive) | 0.991 (inactive) | 1.02 (inactive) | 0.985 (inactive) | 0.998 (inactive) | 1.03 (inactive) | 1.02 (inactive) | 1.07 (inactive)
11 | NC(=O)NC1NC(=O)NC1=O (configuration not stated) [Allantoin] (20 µM) | 1.05 | 1.14 | 1 | 1.09 | 1.02 (inactive) | 1.11 (inactive) | 1.17 (inactive) | 1.1 (inactive) | 0.972 (inactive) | 0.983 (inactive) | 1.02 (inactive) | 1.05 (inactive)
